# High-throughput results: PubChem BioAssay, National Center for Advancing Translational Sciences (NCATS)
# LMNA splice mod – changes lamin A minigene splicing in HeLa cells. HeLa LMNA splicing GFP/RFP minigene ratio, 48 h. Potency, µM (highest dose often 46.1 µM), for inactives: top-dose ratio change, negative = inhibition, usual class: inhibitors. 200,000 compounds, 0.01% hits; active = well fitted inhibition curve with a large enough effect in the signal ratio, with a control signal flat, not every such curve was filed as active; inconclusive = small, poorly fitted or top-dose-only effect, or effect the other way, or a change in a side signal; the % refers to the signal ratio; note: potency is the fitted concentration of half-maximal effect
#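 S3 HeLa cells stably expressing lamin A-EGFP splicing minigene plus DsRed2, 600 cells/well, 48 h compound exposure at 37C. Laser-scanning cytometry; analysed as GFP (500-530 nm)/RFP (575-640 nm) total intensity ratio; 0.5% DMSO vehicle.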
# IMPase cell inh – IMPase inhibition in cells. 120,000 tested, under 10 active. inhibition (IP1 accumulation), % at 46.1 µM. CHO-M1 cells, IP1 accumulation, HTRF TR-FRET ratio. P97697; active = well fitted curve in the direction sought with a large enough effect in the signal ratio, not every such curve was filed as active; inconclusive = small, poorly fitted or top-dose-only effect, or a change in a side signal; inactive = no such curve, though single readings can be large or run the other way; the % refers to the signal ratio;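 note: cells stimulated with carbachol in lithium chloride buffer; plate controls were DMSO basal wells for no effect and reference inhibitor wells for full effect; higher means more IMPase inhibition seen as more IP1 and lower FRET ratio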
# Target sequence (P97697 whole entry, looked up): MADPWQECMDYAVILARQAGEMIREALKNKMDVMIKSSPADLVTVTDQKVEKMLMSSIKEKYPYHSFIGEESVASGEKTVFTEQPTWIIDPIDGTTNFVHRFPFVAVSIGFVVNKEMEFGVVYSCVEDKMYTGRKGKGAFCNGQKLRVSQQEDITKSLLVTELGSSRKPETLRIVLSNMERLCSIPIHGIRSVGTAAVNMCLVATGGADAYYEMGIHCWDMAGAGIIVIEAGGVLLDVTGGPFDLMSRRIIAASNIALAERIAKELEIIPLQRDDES
#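 The IP-One HTRF competitive assay in carbachol-stimulated CHO-M1 cells quantifies cellular IP1. Compounds spanned up to 46 uM final, and activity is expressed as AC50 from concentration-response fits of the ratio and donor data.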
# PNC inhibitor – blocks assembly of the perinucleolar compartment. PC3M PTB-GFP, PNC prevalence imaging, 16 h; stronger effect = lower value. activity change (PNC), negative = inhibition, % at 10 µM. 140,000 compounds, 3.1% hits. AID 2417;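 active = readout at or below -70, meaning at least 70% loss of cells showing the perinucleolar compartment, a nuclear body marking cancer cells; inconclusive = readout between -30 and a set limit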;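 note: plate controls were DMSO wells for no effect and camptothecin positive control wells for full effect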
#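 Compounds are pinned in duplicate onto adhered PC3M cells stably expressing GFP-tagged PTB and incubated 16 h at 37 C. Cells are then fixed, nuclei stained with Hoechst, and PNC-positive cells counted.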
# Numbers without * were called inactive; u = inconclusive; x = no result shown; [ ] = another dose, or the depositor's remark. The full list was thinned out, with hits kept by preference. Unless noted, % is set by controls: 0 for no effect and ±100 for the full control effect.
SMILES,LMNA splice mod,IMPase cell inh,PNC inhibitor
CCN(C(=O)CCN1C(=O)c2ccccc2C1=O)C1CCCCC1,5%,3,19
CCn1nnnc1SCC(=O)Nc1ccc(OC)cc1,-2%,-13,-100*
CCc1ccc(-c2nn(CC(=O)NC3CCCC3)c3c2cnc2ccc(F)cc23)cc1,8%[46 µM],x,x
CCSc1nnc(NC(=O)[C@@H](NC(=O)c2cccc(C)c2)C(C)C)s1,-16%,-2,7
CCc1cnc2c(c1SC(C(C)=O)C(=O)N(C)C)c(=O)n(C)c(=O)n2C (stereo not given),-6%[46 µM],x,x
O=C(CNC(=O)c1cccs1)NCC(=O)OCc1ccccc1Cl,-7%,3,-83*
Cc1cccc(NC(=O)c2cc(NC(=O)c3ccco3)ccc2Cl)n1,-9%,5,-110*
N#C/C(=N\Nc1cccc2ccccc12)c1nnc2n1CCCCC2,u,-4,-113*
Cc1ccc(S(=O)(=O)/N=c2\sccn2C)cc1,5%,-6,99
COc1ccc(NC(=O)C(=S)NC2CCCCC2)cc1,23%[46 µM],x,x
COc1ccc(-c2c(C)c3ccc(O)c(CN4CCCC4)c3oc2=O)cc1,-3%[46 µM],x,x
CCOC(=O)c1cc(-c2ccc(OC(F)F)cc2)nc2c1c(=O)[nH]c(=O)n2C,5%,x,-84*
CCOc1ccc(Nc2ncnc(N)n2)cc1,2%,-4,u
Cc1cc(C(=O)CCC(=O)N2CCN(S(=O)(=O)c3cccs3)CC2)c(C)s1,-17%,-2,-100*
CCCOc1ccc(-c2nc(SC)[nH]c(=O)c2C#N)cc1OC,-16%[46 µM],x,x
O=C(O)c1ccc(COc2c(F)c(F)c(F)c(F)c2F)o1,-11%,-8,-100*
O=C(CCC1CCCC1)NCc1cccs1,10%,12,68
O=C(CSc1nnc(-c2cccc(Cl)c2)o1)N1CCc2ccccc21,x,0,x
CNC(=S)NC1CC2CCC(C1)N2Cc1ccccc1 (stereo not given),12%,4,-18
COc1cc(CNc2ccc(N3CCOCC3)cc2)cc(Br)c1OC,-26%[46 µM],x,x
CCOC(=O)C1CCN(S(=O)(=O)c2ccc(OCC(=O)OC)cc2)CC1,3%,3,u
CC(C)Cn1cc(NC(=O)NCc2ccccc2Cl)c2ccccc2c1=O,2%[46 µM],x,x
COc1cc(NC(=O)CCc2ccccc2)nc(OC)n1,20%,-9,u
Cc1cc(NC(=O)CN2CC(C)OC(C)C2)n(-c2nc3ccccc3s2)n1 (stereo not given),-2%,1,-99*
Cc1nn(Cc2ccc(Cl)cc2)c(C)c1NC(=O)c1ccc([N+](=O)[O-])cc1,u,3,-84*
SMILES,LMNA splice mod,IMPase cell inh,PNC inhibitor
Cc1ccccc1C(=O)Nc1nnc2n1CCS2,16%[46 µM],x,x
CCc1cccc2c(C(=O)CSc3nncn3-c3ccc(OC)cc3)c[nH]c12,u,x,-104*
CC(=O)c1c(C)nc2cc(Cl)ccc2c1N,-3%,-11,-95*
Cc1cc(C)n(-c2nnc3n2N=C(c2c[nH]c4ccccc24)CS3)n1,u,7,-12
COCCN1Cc2cccc(C(=O)Nc3cc(C)cc(C)c3)c2C1=O,4%,7,-85*
Cc1ccccc1Nc1nnc(-c2ccc(C)c(S(=O)(=O)NCC3CCCO3)c2)c2ccccc12 (stereo not given),x,3,x
Cc1cc(NNC(=O)c2cccc(C(F)(F)F)c2)nc2c1c(C)nn2C,8%[46 µM],x,x
Cn1ncc2c(NCc3ccc(Cl)cc3)ncnc21,-3%[46 µM],x,x
Cc1ccc(S(=O)(=O)N2c3ccccc3OCC2C(C)(C)C)cc1 (stereo not given),u,1,-100*
Cc1ccccc1NC(=O)c1ccc(CN(c2ccccc2)S(=O)(=O)c2ccccc2)cc1,u,x,-134*
COc1ccccc1-c1nnc(NC(=O)OCC(C)C)s1,-6%,-14,-20
COc1cc2c(cc1OC)C(c1ccc(N(C)C)cc1)CC(=O)N2 (stereo not given),-7%,9,30
Cc1ccc2nc(SCC(=O)Nc3ccccc3N3CCOCC3)c(C#N)cc2c1,-5%,-6,-111*
CCOC(=O)c1sc(N(Cc2ccccc2)C(=O)COC(=O)c2cnccn2)nc1C,1%[46 µM],x,x
COc1ccccc1C1=NOC(Cn2c(=O)c3c(ncn3C)n(C)c2=O)C1 (stereo not given),-6%,6,u
CC1(C(=O)CSc2nc3ccccc3[nH]2)CCC(=O)O1 (stereo not given),-10%,-2,-100*
CCc1ccc(NC(=O)CSc2nc3ccccc3nc2Cc2ccccc2OC)cc1,1%[46 µM],x,x
CN1CC(=O)N(CC(=O)Nc2cccc(S(=O)(=O)N3CCOCC3)c2)C1=O,-1%[46 µM],x,x
Cc1cc(C(=O)Nc2ncc(C)s2)c2ccccc2n1,-10%[46 µM],x,x
Nc1nc2ccccc2n1C(=O)CCc1ccccc1,u,-7,-87*
Cc1nn(-c2ccccc2)c(N)c1N=Nc1ccccc1,9%,x,2
CCC(=O)Nc1ccccc1Nc1cc(C#N)c(C#N)cc1[N+](=O)[O-],u,-2,11
Cc1cc(C)nc(NC(=O)c2ccc([N+](=O)[O-])o2)n1,u,x,-86*
COc1ccc(S(=O)(=O)N2CCC(C(=O)Nc3cc(C(F)(F)F)ccc3Cl)CC2)cc1,x,7,x
Cc1ncc2c(c1O)COP(=O)(O)OC2,x,1,x
SMILES,LMNA splice mod,IMPase cell inh,PNC inhibitor
COc1ccc(C2C(C(=O)N3CCC(C)CC3)c3ccccc3C(=O)N2C)cc1 (stereo not given),-13%,-15,-86*
CC(O)c1nc2ccccc2n1CCCCOc1ccccc1 (stereo not given),12%[46 µM],x,x
COc1ccc(CNC(=O)CN(C(=O)CCC(=O)Nc2ccccn2)c2ccccc2OC)cc1,-1%,4,5
COc1cc(OC)c(NC(=O)N2CCC(CN3CCCC3)CC2)cc1Cl,-2%[46 µM],x,x
O=C(CSc1nc2c([nH]c3ccccc32)c(=O)n1-c1ccc(F)cc1)NCc1ccc(F)cc1,28%[46 µM],x,x
O=C(Nc1cccc(-c2nc3cccnc3s2)c1)C1c2ccccc2Oc2ccccc21,10%,x,-119*
O=C(COC(=O)C12CC3CC(CC(O)(C3)C1)C2)NC(=O)NCc1ccco1,6%,-2,-28
Cc1ccc(OCc2nnc(SCCN3CCOCC3)n2C)cc1,5%,-3,-9
Fc1ccc(C(c2nnnn2C2CCCC2)N2CCN(Cc3ccccc3)CC2)cc1 (stereo not given),-1%,23,3
COc1ccc(NC(=O)C2=C(C)Nc3ncnn3C2c2ccc(O)cc2)cc1 (stereo not given),4%[46 µM],x,x
CCOC(=O)c1c(C)oc2nc(C)nc(NCc3ccc(OC)cc3)c12,-11%[46 µM],x,x
COCCCNC(=O)CCCN1C(=O)CCn2nc(-c3cccn3C)cc21,-12%[46 µM],x,x
CS(=O)Cc1cc(Sc2ccccc2)nc(-c2cccnc2)n1 (stereo not given),-11%[9.22 µM],x,x
CCC(=O)N1C(=O)CCN(C(C)=O)c2ccccc21,-11%,u,-94*
CC(C)CCC(C(=O)O)C(C)CC(=O)NNC(=O)c1ccco1 (stereo not given),5%[46 µM],x,x
CCCOC(=O)Nc1cccc(C(C)=O)c1,3%,-1,-100*
O=C(O)CCS(=O)(=O)c1ccccc1Cl,-4%[46 µM],x,x
N#C/C(=C/c1ccc(Br)o1)C(N)=O,u,x,-87*
CC(C)C1C(C#N)=C(N)Oc2n[nH]c(C(C)(C)C)c21 (stereo not given),-5%,5,u
